According to PubChem BioAssay (NCATS):
Results filed as inconclusive are left out. Calls of active or inactive are those of the source. The call rests on the fitted dose curve; in most records, active means well fitted curve in the direction sought with a large enough effect; inconclusive means small, poorly fitted or top-dose-only effect, or another doubt; inactive means no such curve, though single readings can be large; an effect the other way counts as inactive or inconclusive.

Columns and labels:
[1] = tested on: CAOV3; assay: Primary qHTS to identify gynecologic anti-cancer compounds using libraries of approved drugs and bioactive compounds (AID 1345084); settings: Gynecologic cancer cell panel viability, ATPlite luminescence, 48 h; series mostly up to 57.5 µM; further: nearly all actives have a fitted effect of over 55% in size; further: potency means the concentration at half of the fitted maximal effect
How it was run: (§1)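 Measured: luminescence after ATPlite addition (15 min, RT). Exposure: 48 h, 37 C, 5% CO2.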

[2] = tested on: CASKI; assay: as above; settings: Gynecologic cancer cell panel viability, ATPlite luminescence, 48 h; series mostly up to 57.5 µM
How it was run: as §1

[3] = tested on: Es-2; assay: as above; settings: Gynecologic cancer cell panel viability, ATPlite luminescence, 48 h; series mostly up to 57.5 µM
How it was run: as §1

[4] = tested on: HeLa; assay: as above; settings: Gynecologic cancer cell panel viability, ATPlite luminescence, 48 h; series mostly up to 57.5 µM
How it was run: as §1

[5] = tested on: Hek293T; assay: as above; settings: Gynecologic cancer cell panel viability, ATPlite luminescence, 48 h, control line for the selectivity index; series mostly up to 57.5 µM
How it was run: as §1

[6] = tested on: JEG-3; assay: as above; settings: Gynecologic cancer cell panel viability, ATPlite luminescence, 48 h; series mostly up to 57.5 µM
How it was run: as §1

[7] = tested on: OV90; assay: as above; settings: Gynecologic cancer cell panel viability, ATPlite luminescence, 48 h; series mostly up to 57.5 µM
How it was run: as §1

[8] = tested on: SKOV3; assay: as above; settings: Gynecologic cancer cell panel viability, ATPlite luminescence, 48 h; series mostly up to 57.5 µM
How it was run: as §1

[9] = tested on: Tov-21-G; assay: as above; settings: Gynecologic cancer cell panel viability, ATPlite luminescence, 48 h; series mostly up to 57.5 µM
How it was run: as §1

[10] = tested on: Tov112D; assay: as above; settings: Gynecologic cancer cell panel viability, ATPlite luminescence, 48 h; series mostly up to 57.5 µM
How it was run: as §1

[11] = tested on: PA-1; assay: as above; settings: Gynecologic cancer cell panel viability, ATPlite luminescence, 48 h; series mostly up to 57.5 µM
How it was run: as §1

[12] = tested on: C33A; assay: as above; settings: Gynecologic cancer cell panel viability, ATPlite luminescence, 48 h; series mostly up to 57.5 µM
How it was run: as §1

[13] = qHTS assay to identify inhibitors of the type 1 interferon - major histocompatibility complex class I in skeletal muscle: Counter screen cell viability and HiBit confirmation (AID 1347412); settings: iHSKM muscle cells + IFN-b, HiBiT or CellTiter-Glo, 24 h; Viability; at 45.9 µM (top of the series); further: nearly all actives have a fitted effect of over 60% in size
How it was run: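 Human myoblast knock-in line, 4.0 ng/ml IFN-beta stimulation, 24 h compound treatment. Endpoints: HiBiT lytic luminescence (HLA-B level) and CellTiter Glo (ATP). Dosing 12 concentrations, 3-fold steps, 46 uM highest final.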
On the % scale 0 is the no-effect control and ±100 the full control effect.

CC1(CCOC2OC(CO)C(O)C(O)C2O)CCC23OC2(C1)C(O)CC1C(C)(C(=O)O)CCCC13C (stereo unspecified)
inactive: Potency [1] | Potency [2] | Potency [3] | Potency [4] | Potency [5] | Potency [6] | Potency [7] | Potency [8] | Potency [9] | Potency [10]

CC[C@]1(O)CC2CN(CCc3c([nH]c4ccccc34)[C@@](C(=O)OC)(c3cc4c(cc3OC)N(C=O)[C@H]3[C@@](O)(C(=O)OC)[C@H](OC(C)=O)[C@]5(CC)C=CCN6CC[C@]43[C@@H]65)C2)C1 (stereo partly specified)
active: Potency [2] 89.1 nM | Potency [3] 447 nM | Potency [4] 282 nM | Potency [7] 1780 nM | Potency [11] 126 nM | Potency [9] 126 nM | Potency [10] 158 nM
inactive: Potency [1]

CCOc1cc(N2CCC(O)CC2)ccc1Nc1ncc2c(n1)N(C1CCCC1)CCC(=O)N2C
active: Potency [8] 8910 nM
inactive: Potency [12] | Potency [6] | Potency [10]

Cc1ccccc1C#Cc1ccc(CCC(=O)O)cc1
active: Potency [9] 17800 nM
inactive: Potency [12]

O=C1N=C(N2CCOCC2)CN1c1ccc(Cl)cc1
inactive: Potency [1] | Potency [2] | Potency [3] | Potency [4] | Potency [5] | Potency [6] | Potency [7] | Potency [11] | Potency [8] | Potency [9] | Potency [10]

CCC1C(=O)OC23C=C[C@@H]4C(C(=O)O)=CO[C@H](O[C@@H]12)[C@@H]43 (stereo partly specified)
inactive: Potency [1] | Potency [2] | Potency [3] | Potency [4] | Potency [5] | Potency [6] | Potency [7] | Potency [11] | Potency [8]

CC(=O)OC1C(=O)C2(C)C(O)CC3OCC3(OC(C)=O)C2C(OC(=O)c2ccccc2)C2(O)CC(OC(=O)C(O)C(NC(=O)c3ccccc3)c3ccccc3)C(C)=C1C2(C)C (stereo unspecified)
active: Potency [3] 316 nM
inactive: Potency [12] | Potency [5] | Potency [7] | Potency [10]

COc1cc(C(=O)NC2CCN(C)CC2)c(F)cc1Nc1ncc2c(n1)N(C1CCCC1)CC(F)(F)C(=O)N2C
active: Potency [12] 282 nM | Potency [3] 35500 nM | Potency [11] 158 nM
inactive: activity change, negative = inhibition [13] -23.9%

CN1CCC(Nc2nc(Nc3ccc(Oc4ccccc4)cc3)c3c(=O)[nH]cc(Br)c3n2)CC1
inactive: Potency [12] | Potency [5] | Potency [6] | Potency [7] | Potency [9] | Potency [10]

CC(C)c1cc(C(=O)N2CC[C@H](NC(=O)C3CC3)C2)n[nH]1
inactive: Potency [1] | Potency [2] | Potency [3] | Potency [4] | Potency [5] | Potency [6] | Potency [7] | Potency [11] | Potency [8] | Potency [9] | Potency [10]

Cc1nc(Nc2n[nH]c3c2CN(C(=O)NC(CN(C)C)c2ccccc2)C3(C)C)c2sccc2n1 (stereo unspecified)
active: Potency [1] 1410 nM | Potency [2] 3980 nM | Potency [3] 7940 nM | Potency [4] 10000 nM | Potency [5] 7940 nM | Potency [7] 3160 nM | Potency [11] 316 nM | Potency [10] 6310 nM

C[C@@H]1CCC2C(C)(C)[C@H](O)CC[C@]2(C)[C@@]12Cc1c(O)cc3c(c1O2)CNC3=O (stereo partly specified)
inactive: Potency [1]

C[C@@H]1O[C@@H](O[C@H]2[C@H](O[C@H]3[C@H](O[C@H]4CC[C@@]5(C)C(CC[C@]6(C)C5CC=C5[C@@H]7CC(C)(C)CC[C@]7(C(=O)O[C@@H]7O[C@H](CO)[C@@H](O[C@@H]8O[C@@H](C)[C@H](O)[C@@H](O)[C@H]8O)[C@H](O)[C@H]7O)CC[C@]56C)C4(C)C)OC[C@H](O)[C@@H]3O)O[C@H](CO)[C@@H](O)[C@@H]2O)[C@H](O)[C@H](O)[C@H]1O (stereo partly specified)
inactive: activity change, negative = cytotoxicity [12] -22.7% [at 6.55 µM] | activity change, negative = cytotoxicity [3] -47.2% [at 6.55 µM] | activity change, negative = cytotoxicity [7] -0.139% [at 6.55 µM]

O=C(c1ccccc1)c1ccc2nc(NC(=O)c3csc(C4CCN(c5ncnc6ccsc56)CC4)n3)[nH]c2c1
inactive: Potency [6]
active: Potency [12] 15800 nM | Potency [5] 8910 nM | Potency [7] 17800 nM | Potency [10] 12600 nM

CC[C@H](C)[C@H](NC(=O)[C@H]([C@@H](C)CC)N(C)C(C)=O)C(=O)N[C@H](C(=O)N[C@@H](CC(C)C)C(=O)[C@@]1(C)CO1)[C@@H](C)O
inactive: Potency [6]
active: Potency [12] 100 nM | Potency [4] 100 nM | Potency [10] 100 nM

O=S(=O)(c1ccccc1)c1cnc2c(N3CCNCC3)cccc2c1
inactive: Potency [1] | Potency [2] | Potency [3] | Potency [4] | Potency [5] | Potency [11] | Potency [9]

COc1ncc(Nc2ncc([C@@H](C)N3CCN(S(C)(=O)=O)CC3)cc2-c2nc(C)nc(N)n2)cc1F
active: Potency [2] 398 nM | Potency [5] 1260 nM | Potency [8] 398 nM
inactive: Potency [1] | Potency [3] | Potency [4] | Potency [7] | Potency [11] | Potency [10]

COc1ccc(F)cc1-c1cc(NC(=O)[C@@H]2CCCNC2)ncc1Cl
active: Potency [2] 891 nM | Potency [3] 794 nM | Potency [4] 708 nM | Potency [5] 398 nM | Potency [11] 355 nM | Potency [10] 708 nM
inactive: Potency [1] | Potency [6]

CC(C)CCC[C@@H](C)[C@H]1CC[C@H]2[C@@H]3CC(=O)[C@H]4C[C@@H](O)CC[C@]4(C)[C@H]3CC[C@]12C
inactive: Potency [1] | Potency [2] | Potency [3] | Potency [4] | Potency [5] | Potency [6] | Potency [7] | Potency [11] | Potency [8] | Potency [9] | Potency [10]
